# Data from PubChem BioAssay (EPA / NIEHS).
# Results filed as inconclusive are left out. Active and inactive are the calls of the source. The calls were made as follows: active = hit-call score of the fitted dose curve at least 0.9, where 1 is the maximum; inconclusive = response in the unintended direction; inactive = score below 0.9.
# Columns and labels:
# [1] = LTEA_HepaRG_LDH_cytotoxicity: Cytotoxicity Assessment in the Life Technologies and Expression Analysis (LTEA) Assay (AID 2283563)
# In short: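 Cells were thawed and plated for 48 h. Medium was then replaced with serum-free induction medium. Chemicals (8 half-log points, maximum 100 uM, 0.5% DMSO) were added in duplicate for 48 h, after which spent medium was assayed for LDH.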
# [2] = TOX21_p53_BLA_p2_viability: Viability Assessment in the Tox21 HCT-116 p53 Agonism Beta-lactamase Assay, Phase 2 (AID 2283591);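 also: compound exposure lasted 16 h at 37 °C; actives lower the ATP signal meaning cytotoxicity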
# In short: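 HCT116 p53-bla cells, 4000/well, dosed after 5 h plating (217-fold dilution of DMSO stocks) and incubated 16 h at 37C. Viability taken as cellular ATP by CellTiter-Glo luminescence after 30 min RT; signal loss marks cytotoxicity.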
# [3] = molecular target: Cellular tumor antigen p53 (Homo sapiens) (UniProt P04637); test: TOX21_p53_BLA_p2_ratio: Tox21 HCT-116 p53 Agonism Beta-lactamase Assay, Ratio, Phase 2 (AID 2283592)
# Chain of Cellular tumor antigen p53 (Homo sapiens) (P04637 whole entry, looked up): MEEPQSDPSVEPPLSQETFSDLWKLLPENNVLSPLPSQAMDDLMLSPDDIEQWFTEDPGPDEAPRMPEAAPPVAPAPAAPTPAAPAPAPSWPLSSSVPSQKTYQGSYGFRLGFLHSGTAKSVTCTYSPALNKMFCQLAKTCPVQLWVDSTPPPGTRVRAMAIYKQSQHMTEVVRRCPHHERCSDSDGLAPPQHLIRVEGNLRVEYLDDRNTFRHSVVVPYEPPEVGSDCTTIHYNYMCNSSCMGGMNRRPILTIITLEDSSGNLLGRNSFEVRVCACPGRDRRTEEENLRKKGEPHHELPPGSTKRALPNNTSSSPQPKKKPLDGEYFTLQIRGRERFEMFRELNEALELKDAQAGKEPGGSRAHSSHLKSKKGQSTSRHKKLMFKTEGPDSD
# In short: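 HCT116 p53-bla; 4000 cells/well; 5 h pre-incubation; cpd in DMSO, 217-fold dilution; 16 h 37C/5% CO2; CCF4-AM 2 h RT; Ex 405, Em 460/530 ratio; DMSO = baseline; positive fitting direction.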
# [4] = TOX21_p53_BLA_p3_viability: Viability Assessment in the Tox21 HCT-116 p53 Agonism Beta-lactamase Assay, Phase 3 (AID 2283593);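 also: cells exposed to compound for 16 h before reading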
# In short: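 HCT116 cells, 4000/well, dosed 5 h after plating by pin transfer (217-fold dilution from DMSO stock) and incubated 16 h at 37C, 5% CO2. Viability read as ATP luminescence with CellTiter-Glo after 30 min at room temperature.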
# [5] = molecular target: Cellular tumor antigen p53 (Homo sapiens) (UniProt P04637); test: TOX21_p53_BLA_p3_ratio: Tox21 HCT-116 p53 Agonism Beta-lactamase Assay, Ratio, Phase 3 (AID 2283596)
# In short: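 HCT116 p53-bla cells (4000/well) given compound in DMSO (217-fold dilution) after 5 h, incubated 16 h at 37C. CCF4-AM substrate 2 h at room temperature; 460/530 nm emission ratio, gain fitted against DMSO.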
# [6] = TOX21_p53_BLA_p4_viability: Viability Assessment in the Tox21 HCT-116 p53 Agonism Beta-lactamase Assay, Phase 4 (AID 2283597);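 also: hits lower the luminescence signal meaning cytotoxicity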
# In short: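 Cells plated, 5 h pre-incubation; DMSO compounds pinned (217-fold dilution); 16 h, 37C/5% CO2; CCF4-AM 2 h RT; CellTiter-Glo 30 min RT; luminescence read.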
# [7] = molecular target: Cellular tumor antigen p53 (Homo sapiens) (UniProt P04637); test: TOX21_p53_BLA_p5_ratio: Tox21 HCT-116 p53 Agonism Beta-lactamase Assay, Ratio, Phase 5 (AID 2283599)
# In short: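 HCT-116 p53-bla cells (4000/well) plated 5 h, dosed with compound (217-fold DMSO dilution) for 16 h at 37 C; CCF4-AM substrate 2 h at room temperature. Activity is the 460/530 nm emission ratio (405 nm excitation), fitted in gain-of-signal direction versus DMSO.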
# [8] = TOX21_p53_BLA_p5_viability: Viability Assessment in the Tox21 HCT-116 p53 Agonism Beta-lactamase Assay, Phase 5 (AID 2283600)
# In short: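 4000 cells/well; 5 h pre-incubation; DMSO compounds pin-transferred, 217-fold dilution; 16 h, 37C/5% CO2; CCF4-AM 2 h RT; CellTiter-Glo 30 min RT; luminescence.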
# [9] = molecular target: Cellular tumor antigen p53 (Homo sapiens) (UniProt P04637); test: TOX21_p53_BLA_p4_ratio: Tox21 HCT-116 p53 Agonism Beta-lactamase Assay, Ratio, Phase 4 (AID 2283601)
# In short: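 HCT-116 p53 beta-lactamase reporter cells (4000/well) preincubated 5 h, then compound (217-fold dilution of DMSO stock) for 16 h at 37C. CCF4-AM substrate added 2 h at room temperature; 460/530 nm emission ratio fitted upward versus DMSO.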
# [10] = Tanguay_ZF_120hpf_MORT_legacy: (Legacy) Oregon State University Tanguay Lab 120 Hour Post-fertilization zebrafish Assay for Mortality (AID 2283633)
# In short: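 5D WT zebrafish, chorion removed 4 hpf; 1 embryo/well from 6 hpf; static exposure to 120 hpf, 28C, dark, sealed. Final DMSO 0.64%. Readout: binary mortality, brightfield, 24 + 120 hpf; DMSO as negative control.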
# [11] = Tanguay_ZF_120hpf_YSE_legacy: (Legacy) Oregon State University Tanguay Lab 120 Hour Post-fertilization zebrafish Assay for Yolk Sac Edema (AID 2283634);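 as to AC50: actives raise the incidence of yolk sac edema above the DMSO baseline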
# In short: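 Dechorionate (pronase, 4 hpf) → place one 6 hpf embryo per well → static compound exposure, sealed and foil-covered, 28C, to 120 hpf → record yolk sac edema as present or absent. Final DMSO 0.64%.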
# [12] = Tanguay_ZF_120hpf_AXIS_legacy: (Legacy) Oregon State University Tanguay Lab 120 Hour Post-fertilization zebrafish Assay for Body Axis Malformation (AID 2283635);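 as to AC50: potency for an increased fraction of larvae scored with body axis malformation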
# In short: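 Chorion is removed with pronase at 4 hpf, then single 6 hpf embryos are dosed (final DMSO 0.64%) and held statically at 28C in sealed, foil-covered plates. At 120 hpf body axis malformation is recorded as present or absent.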
# [13] = Tanguay_ZF_120hpf_EYE_legacy: (Legacy) Oregon State University Tanguay Lab 120 Hour Post-fertilization zebrafish Assay for Eye Malformation (AID 2283636);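 also: binary presence or absence of eye malformation scored by brightfield in 120 hpf larvae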
# In short: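 Dechorionated Tropical 5D zebrafish embryos, one per well from 6 hpf, static exposure to 120 hpf at 28C, 0.64% DMSO. Eye malformation scored present/absent by brightfield; dead embryos not scored.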
# [14] = Tanguay_ZF_120hpf_SNOU_legacy: (Legacy) Oregon State University Tanguay Lab 120 Hour Post-fertilization zebrafish Assay for Snout Malformation (AID 2283637)
# In short: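 Dechorionated tropical 5D wild-type zebrafish embryos exposed statically from 6 to 120 hpf at 28C, one per well, in 0.64% DMSO. Snout malformation scored as present/absent by brightfield at 120 hpf; dead embryos not scored.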
# [15] = Tanguay_ZF_120hpf_JAW_legacy: (Legacy) Oregon State University Tanguay Lab 120 Hour Post-fertilization zebrafish Assay for Jaw Malformation (AID 2283638);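 as to AC50: active means more embryos with jaw malformation than DMSO controls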
# In short: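 Steps: dechorionate 4 hpf embryos (pronase); plate 1/well at 6 hpf; add test chemical, 0.64% DMSO final; seal, cover, hold at 28C statically to 120 hpf; score jaw defect presence/absence microscopically. Dead embryos not scored.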
# [16] = Tanguay_ZF_120hpf_OTIC_legacy: (Legacy) Oregon State University Tanguay Lab 120 Hour Post-fertilization zebrafish Assay for Otic Vesicle Malformation (AID 2283639)
# In short: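 Otic vesicle malformation is read as a yes/no morphology call at 120 hpf. Exposure is static at 28C with 0.64% (vol/vol) DMSO; embryos that die are excluded from non-mortality endpoints.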
# [17] = Tanguay_ZF_120hpf_PE_legacy: (Legacy) Oregon State University Tanguay Lab 120 Hour Post-fertilization zebrafish Assay for Pericardial Edema (AID 2283640);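 as to AC50: potency for increased incidence of pericardial edema versus DMSO baseline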
# In short: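 Embryos from wild-type 5D adults were staged, then dosed in 0.64% DMSO. They were kept sealed in the dark at 28C until 120 hpf. Pericardial edema was then recorded as present or absent.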
# [18] = Tanguay_ZF_120hpf_BRAI_legacy: (Legacy) Oregon State University Tanguay Lab 120 Hour Post-fertilization zebrafish Assay for Brain Malformation (AID 2283641)
# In short: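 Wild-type 5D larvae, static waterborne exposure to 120 hpf, 28C, 0.64% v/v DMSO. Brightfield scoring of brain defects, binary; dead embryos excluded. Positive ctrl 5uM trimethyltin chloride.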
# [19] = Tanguay_ZF_120hpf_SOMI_legacy: (Legacy) Oregon State University Tanguay Lab 120 Hour Post-fertilization zebrafish Assay for Somite Malformation (AID 2283647)
# In short: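 Read-out: presence or absence of somite malformation in 120 hpf larvae, gain-of-signal relative to DMSO baseline. Embryos lacked chorion (pronase, 4 hpf) and were exposed statically from 6 hpf at 28C; dead larvae not scored.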
smiles,measurement,setting,value
COc1ccc(-c2ccccc2)cc1NNC(=O)OC(C)C,outcome,[1],inactive
same,outcome,[2],inactive
same,outcome,[3],inactive
same,outcome,[4],inactive
same,outcome,[5],inactive
same,outcome,[6],inactive
same,outcome,[7],inactive
same,outcome,[8],inactive
same,outcome,[9],inactive
same,outcome,[10],inactive
same,outcome,[11],inactive
same,outcome,[12],inactive
same,outcome,[13],inactive
same,outcome,[14],inactive
same,outcome,[15],inactive
same,outcome,[16],inactive
same,outcome,[17],inactive
same,outcome,[18],inactive
same,outcome,[19],inactive
CCNP(=S)(OC)O/C(C)=C/C(=O)OC(C)C (stereo not given),outcome,[1],inactive
same,outcome,[2],inactive
same,outcome,[5],inactive
same,outcome,[6],inactive
same,outcome,[9],inactive
same,outcome,[10],inactive
same,outcome,[11],inactive
same,outcome,[12],inactive
same,outcome,[13],inactive
same,outcome,[14],inactive
same,outcome,[15],inactive
same,outcome,[16],inactive
same,outcome,[17],inactive
same,outcome,[18],inactive
Cc1cc(C)nc(Nc2ccccc2)n1,outcome,[1],inactive
same,outcome,[2],inactive
same,outcome,[3],inactive
same,outcome,[5],inactive
same,outcome,[6],inactive
same,outcome,[7],inactive
same,outcome,[8],inactive
same,outcome,[10],inactive
same,outcome,[11],inactive
same,outcome,[13],inactive
same,outcome,[14],inactive
same,outcome,[15],inactive
same,outcome,[16],inactive
same,outcome,[17],inactive
same,outcome,[18],inactive
same,outcome,[19],inactive
CCOc1nc(C(Cl)(Cl)Cl)ns1,outcome,[1],inactive
same,outcome,[3],inactive
same,outcome,[4],inactive
same,outcome,[6],inactive
same,outcome,[7],inactive
same,outcome,[8],inactive
same,outcome,[9],inactive
same,outcome,[10],inactive
same,outcome,[11],inactive
same,outcome,[12],inactive
same,outcome,[13],inactive
same,outcome,[14],inactive
same,outcome,[15],inactive
same,outcome,[17],inactive
same,outcome,[18],inactive
same,outcome,[19],inactive
COCc1cnc(C2=NC(C)(C(C)C)C(=O)N2)c(C(=O)O)c1 (stereo not given),outcome,[1],inactive
same,outcome,[10],inactive
same,outcome,[11],inactive
same,outcome,[13],inactive
same,outcome,[14],inactive
same,outcome,[15],inactive
same,outcome,[17],inactive
same,outcome,[18],inactive
same,outcome,[19],inactive
CCSC(=O)N1CCCCCC1,outcome,[1],inactive
same,outcome,[2],inactive
same,outcome,[4],inactive
same,outcome,[5],inactive
same,outcome,[7],inactive
same,outcome,[8],inactive
same,outcome,[10],inactive
same,outcome,[11],inactive
same,outcome,[12],inactive
same,outcome,[13],inactive
same,outcome,[14],inactive
same,outcome,[15],inactive
same,outcome,[16],inactive
same,outcome,[18],inactive
same,outcome,[19],inactive
CNC(=O)N(C)c1nnc(C(C)(C)C)s1,outcome,[1],inactive
same,outcome,[2],inactive
same,outcome,[3],inactive
same,outcome,[5],inactive
same,outcome,[6],inactive
same,outcome,[7],inactive
same,outcome,[8],inactive
same,outcome,[9],inactive
same,outcome,[10],inactive
same,outcome,[13],inactive
same,outcome,[14],inactive
same,outcome,[15],inactive
same,outcome,[16],inactive
same,outcome,[17],inactive
same,outcome,[18],inactive
same,outcome,[19],inactive
CCNC(=O)NC(=O)C(C#N)=NOC,outcome,[1],inactive
same,AC50,[11],37.8 µM (active)
same,AC50,[12],46 µM (active)
same,AC50,[13],51.5 µM (active)
same,AC50,[14],24.5 µM (active)
same,AC50,[15],19.6 µM (active)
same,outcome,[16],inactive
same,AC50,[17],47 µM (active)
same,outcome,[18],inactive
same,AC50,[19],41.6 µM (active)
N#Cc1c(Cl)cccc1Cl,outcome,[1],inactive
same,outcome,[5],inactive
same,outcome,[7],inactive
same,outcome,[9],inactive
same,outcome,[10],inactive
same,outcome,[11],inactive
same,outcome,[12],inactive
same,outcome,[13],inactive
same,outcome,[14],inactive
same,outcome,[15],inactive
same,outcome,[16],inactive
same,outcome,[17],inactive
same,outcome,[18],inactive
same,outcome,[19],inactive
CCN(CC)c1nc(C)cc(OP(=S)(OC)OC)n1,outcome,[1],inactive
same,outcome,[2],inactive
same,outcome,[3],inactive
same,outcome,[5],inactive
same,outcome,[6],inactive
same,outcome,[7],inactive
same,outcome,[9],inactive
same,outcome,[10],inactive
same,outcome,[11],inactive
same,outcome,[12],inactive
same,outcome,[13],inactive
same,outcome,[14],inactive
same,outcome,[15],inactive
same,outcome,[16],inactive
same,outcome,[17],inactive
same,outcome,[18],inactive
same,outcome,[19],inactive
CN/C(=N\[N+](=O)[O-])NCc1cnc(Cl)s1,outcome,[1],inactive
same,outcome,[2],inactive
same,outcome,[3],inactive
same,outcome,[6],inactive
same,outcome,[8],inactive
same,outcome,[9],inactive
same,outcome,[10],inactive
same,outcome,[11],inactive
same,outcome,[12],inactive
same,outcome,[13],inactive
same,outcome,[14],inactive
same,outcome,[15],inactive
same,outcome,[16],inactive
same,outcome,[17],inactive
same,outcome,[18],inactive
same,outcome,[19],inactive
Clc1nc(Cl)nc(Nc2ccccc2Cl)n1,outcome,[1],inactive
same,outcome,[2],inactive
same,outcome,[3],inactive
same,outcome,[6],inactive
same,outcome,[7],inactive
same,outcome,[8],inactive
same,outcome,[9],inactive
same,outcome,[10],inactive
same,outcome,[11],inactive
same,outcome,[12],inactive
same,outcome,[13],inactive
same,outcome,[15],inactive
same,outcome,[17],inactive
